Experiment [1] relates to Aerobactin synthetase IucA (Klebsiella pneumoniae). As to the kind of experiment: inhibition of K. pneumoniae IucA enzyme – biochemical, Tocris library, absorbance (AID 1345561; call rule not given here;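 also: 100% = enzyme without compound and 0% = no enzyme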). The following applies: purified IucA enzyme assay, absorbance (OD) read-out; stronger effect = lower value;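 tested at 8 µM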.
Experiment [2] is described as follows: viability loss in pontine glioma line – cell-based, SU-DIPG-XIII, MIPE4.0, CellTiter-Glo, qHTS, dose response (AID 1347061; cut-off not given, nearly all actives have AC50 up to about 37 µM;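 also: cells exposed to compound for 48 hours before readout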). The following applies: CellTiter-Glo ATP luminescence.
Experiment [3] is described as follows: viability loss in pontine glioma line – cell-based, JHH-DIPG-1, MIPE4.0, CellTiter-Glo, qHTS, dose response (AID 1347062; cut-off not given, nearly all actives have AC50 up to about 27 µM;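 as to AC50: cells exposed to compound for two days before readout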). The note with it: JHH-DIPG-1 viability, CellTiter-Glo ATP luminescence.
A short description of experiment [4]: viability loss in pontine glioma line – cell-based, SU-DIPG-XIII, MIPE5.0, CellTiter-Glo, qHTS, dose response (AID 1347064; cut-off not given, nearly all actives have AC50 up to about 23 µM;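 as to AC50: cells exposed to compound for 48 hours before the viability read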). The note with it: CellTiter-Glo ATP luminescence. A general note: ATP-based viability assays read luminescence as a measure of living cells.
The nature of experiment [5]: JHH-DIPG-1 glioma cell viability, MIPE5.0 library, CellTiter-Glo luminescence, qHTS (AID 1347067; cut-off not given, nearly all actives have AC50 up to about 26 µM;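 also: cells exposed to compound for 48 hours before readout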). The note with it: JHH-DIPG-1 glioma viability, CellTiter-Glo ATP luminescence.
Experiment [6] can be described thus: viability loss with induced miR-34 in A549 – imaging, A549 dox-inducible miR-34, nuclei and caspase counts, primary screen (AID 1347080;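 active = compounds whose cell count with miR-34 switched on is under 0.7 times the count with it off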). The note with it: A549 miR-34 inducible, Hoechst nuclei count, 48 h.
Experiment [7] is described as follows: compounds altering HSF1 focus formation in cells – imaging, Selleck Cancer Library (AID 1347162; in the data active = plate-normalised HSF1 focus index below about 0.46). The note with it: human cells, HSF1 nuclear foci imaging, at 10 µM; SSMD: measured here: HSF1 foci SSMD mean; cell count: measured here: cell number; plate-normalised HSF1 focus index: stronger effect = lower value.
Experiment [8] is described as follows: drug combination growth inhibition, ovarian cancer – cell-based, oncology-focused library, rucaparib conditional, profiling panel (AID 1508598). The note with it: patient-derived ovarian cancer cells, CellTiter-Glo viability, 144 h, stronger effect = lower value.
Experiment [9] can be described thus: galactose survival enhancers in mitochondrial complex I cybrids – cell-based, galactose medium, ATP luminescence, primary screen (AID 1645843;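 active = z-score of at least 1.8 in each of two replicates, scored against plate mean and spread of sample wells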;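 also: positive z means more ATP and so rescue of galactose-driven cybrid death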). The note with it: complex I mutant cybrid cells, 72 h, stronger effect = higher value.
The nature of experiment [10]: compounds altering circadian rhythm period length – cell-based, LOPAC library, luminescence reporter (AID 2774; call rule not given here;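 also: values are relative to mean of DMSO wells on each plate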). The following applies: circadian reporter cells, at 7 µM, actives lie on both sides.
Experiment [11] can be described thus: P. berghei load reduction in hepatocytes – cell-based, HepG2, luciferase luminescence, HepG2 viability, primary screen (AID 624349; in the data active = parasite load remaining mostly below about 12%, no sharp cut-off; inactive = mostly above about 10%;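 also: 100% = mean of DMSO negative control wells on the same plate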). The following applies: P. berghei liver stage in HepG2, luciferase luminescence, concentration not given here; parasite load remaining: stronger effect = lower value; viability: measured here: HepG2 viability without parasites.
Experiment [12] has as its system Hepatitis C virus NS3 helicase. As to the kind of experiment: blockers of NS3h binding to ssDNA – biochemical, fluorescence polarization, LOPAC1280 library, primary screen (AID 687035; in the data active = inhibition above about 37%). The note with it: Purified HCV NS3 helicase, Cy5-dT15 ssDNA binding fluorescence polarization; stronger effect = higher value; concentration not given here.
Experiment [13] in a line: compounds altering Cy5-DNA-NS3h complex signal – biochemical, LOPAC1280, artefact control for HCV NS3 helicase inhibitor project (AID 687037; call rule not given here). The following applies: Cy5-DNA-NS3h complex fluorescence interference counterscreen.
Experiment [14] can be described thus: growth inhibition of DIPG cells – cell-based, MIPE4.0 library, CellTiter-Glo luminescence, qHTS (AID 1347066; cut-off not given, nearly all actives have AC50 up to about 30 µM;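 also: cells exposed to compound for 48 hours before readout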). The note with it: SU-DIPG-VI viability, CellTiter-Glo ATP luminescence.
Experiment [15] is described as follows: chitosan synthesis blockers in C. neoformans – flow cytometry, Cibacron Brilliant Red staining (AID 1347148; call rule not given here;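 also: compound exposure lasted three days at 37 degrees C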). The following applies: Cryptococcus neoformans chitosan, stronger effect = lower value; at 10 µM unless noted. On the technique in general: A flow cytometer gives signals particle by particle.
A short description of experiment [16]: blockers of cellular phospholipid synthesis – cell-based, LOPAC library, screen 4, primary screen (AID 1347384; call rule not given here). The following applies: animal cells, phospholipid biosynthesis inhibition screen; at 10 µM.
Experiment [17] is described as follows: MELAS cybrid and Rieske KO viability enhancers – cell-based, MELAS cybrids, Rieske KO mouse fibroblasts, CellTiter-Glo, primary screen (AID 1508586;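 active = mean z-score across replicates of 1.96 or higher in either the MELAS or the Rieske mutant cell line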;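 also: z relative to plate mean and SD of compound and empty wells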). The note with it: low glucose.
Experiment [18] is described as follows: viability loss in pontine glioma line – cell-based, SU-DIPG-IV, MIPE4.0, CellTiter-Glo, qHTS, dose response (AID 1347063; cut-off not given, nearly all actives have AC50 up to about 30 µM;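 also: compound exposure lasted 48 hours before the viability readout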). The note with it: CellTiter-Glo ATP luminescence.
The nature of experiment [19]: growth inhibition of DIPG cells – cell-based, MIPE5.0 library, qHTS (AID 1347068; cut-off not given, nearly all actives have IC50 up to about 30 µM;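 also: cells exposed to compound for 48 hours before viability readout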). The note with it: SU-DIPG-XXV viability.
Setting [20] is: stronger effect = lower value, cell number ratio, induced over uninduced.
Setting [21] is: measured here: relative caspase fold change +Dox/-Dox.
[22] abbreviates: measured here: total cells with miR-34 induction, stronger effect = lower value.
Setting [23] is: measured here: total cells without miR-34 induction.
[24] abbreviates: MELAS cybrid survival, CellTiter-Glo 48 h, stronger effect = higher value.
Setting [25] is: Rieske KO mouse fibroblast survival, CellTiter-Glo 72 h.

This is an account of results in PubChem BioAssay.

Structures are written as SMILES. Values joined by “and” are separate entries in the source; they are usually repeats but may differ in a detail not shown here. Equal values may be shown once. Inconclusive results are not listed. Active and inactive are the calls of the source.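 The calls were made as follows, unless noted: active = normalized viability below 100% at a tested concentration; inactive = the rest.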

The term remaining activity denotes the signal under treatment as a percentage of the control signal. For orientation: viability means a read-out of living cells in per cent, often relative to untreated cells. Regarding `C[C@H](NC(=O)Cc1cc(F)cc(F)c1)C(=O)N[C@H](C(=O)OC(C)(C)C)c1ccccc1`, the remaining activity in [1] was 99.3% (inactive). In addition, the call in [2], in experiment [3], in experiment [4] and in experiment [5] was inactive. Further, the results for the fold change in experiment [6] (setting [20]) and in experiment [6] (setting [21]) were 0.918 (inactive) and 1.67, respectively. For the same compound, the values for the cell count in [6] (setting [22]), in [6] (setting [23]) and in experiment [7] were 8110, 8840 and 6880, respectively. The compound also showed an SSMD in experiment [7] of 2.12. In addition, in [7], the plate-normalised HSF1 focus index is 1.11 (inactive). The viability in experiment [8] (at 0.000305 µM, OCI-C5x cells, with rucaparib 10 µM, 100% = cells with rucaparib alone) was 103% (inactive); in [8] (at 0.000305 µM, OCI-C5x cells, without rucaparib), 116% (inactive); in experiment [8] (at 0.000305 µM, OCI-P5x cells, with rucaparib 20 µM, 100% = cells with rucaparib alone) it was 110% (inactive); in experiment [8] (at 0.000305 µM, OCI-P5x cells, without rucaparib), 111% (inactive); in experiment [8] (at 0.00122 µM, OCI-C5x cells, with rucaparib 10 µM, 100% = cells with rucaparib alone) it was 103% (inactive); in [8] (at 0.00122 µM, OCI-C5x cells, without rucaparib), 117% (inactive). Further, the viability was 109% (inactive) in [8] (at 0.00122 µM, OCI-P5x cells, with rucaparib 20 µM, 100% = cells with rucaparib alone); 107% (inactive) in experiment [8] (at 0.00122 µM, OCI-P5x cells, without rucaparib); 108% (inactive) in experiment [8] (at 0.00488 µM, OCI-C5x cells, with rucaparib 10 µM, 100% = cells with rucaparib alone); 126% (inactive) in [8] (at 0.00488 µM, OCI-C5x cells, without rucaparib); 106% (inactive) in experiment [8] (at 0.00488 µM, OCI-P5x cells, with rucaparib 20 µM, 100% = cells with rucaparib alone); 111% (inactive) in [8] (at 0.00488 µM, OCI-P5x cells, without rucaparib). Moreover, the viability was 103% (inactive) in experiment [8] (at 0.0195 µM, OCI-C5x cells, with rucaparib 10 µM, 100% = cells with rucaparib alone); 119% (inactive) in [8] (at 0.0195 µM, OCI-C5x cells, without rucaparib); 110% (inactive) in experiment [8] (at 0.0195 µM, OCI-P5x cells, with rucaparib 20 µM, 100% = cells with rucaparib alone); 102% (inactive) in experiment [8] (at 0.0195 µM, OCI-P5x cells, without rucaparib); 115% (inactive) in experiment [8] (at 0.0781 µM, OCI-C5x cells, with rucaparib 10 µM, 100% = cells with rucaparib alone); 117% (inactive) in experiment [8] (at 0.0781 µM, OCI-C5x cells, without rucaparib). Besides, the viability was 107% (inactive) in experiment [8] (at 0.0781 µM, OCI-P5x cells, with rucaparib 20 µM, 100% = cells with rucaparib alone); 101% (inactive) in experiment [8] (at 0.0781 µM, OCI-P5x cells, without rucaparib); 106% (inactive) in experiment [8] (at 0.313 µM, OCI-C5x cells, with rucaparib 10 µM, 100% = cells with rucaparib alone); 125% (inactive) in experiment [8] (at 0.313 µM, OCI-C5x cells, without rucaparib); 102% (inactive) in [8] (at 0.313 µM, OCI-P5x cells, with rucaparib 20 µM, 100% = cells with rucaparib alone); 99% (active) in experiment [8] (at 0.313 µM, OCI-P5x cells, without rucaparib). In addition, the viability in [8] (at 1.25 µM, OCI-C5x cells, with rucaparib 10 µM, 100% = cells with rucaparib alone) was 116% (inactive); in [8] (at 1.25 µM, OCI-C5x cells, without rucaparib), 117% (inactive); in experiment [8] (at 1.25 µM, OCI-P5x cells, with rucaparib 20 µM, 100% = cells with rucaparib alone) it was 84.1% (active); in experiment [8] (at 1.25 µM, OCI-P5x cells, without rucaparib) it was 85.6% (active); in experiment [8] (at 5 µM, OCI-C5x cells, with rucaparib 10 µM, 100% = cells with rucaparib alone) it was 120% (inactive); in experiment [8] (at 5 µM, OCI-C5x cells, without rucaparib) it was 120% (inactive). Also, the viability was 75.1% (active) in [8] (at 5 µM, OCI-P5x cells, with rucaparib 20 µM, 100% = cells with rucaparib alone) and 78.3% (active) in experiment [8] (at 5 µM, OCI-P5x cells, without rucaparib). In experiment [9], the z-score was 0.56 (inactive).

The term inhibition denotes the change of the read-out against control, counted positive when it falls. For `O=C1c2ccccc2-c2n[nH]c3cccc1c23`, the period change in experiment [10] is 1.23 h (active). Moreover, the parasite load remaining in [11] was 34% (inactive). Besides, in experiment [11], the viability turned out to be 81%. For the same compound, in [12], the inhibition was 1% (inactive). Also, the fluorescence ratio (interference) in [13] is 1 (inactive). In addition, the remaining activity in [1] is 103% (inactive). Also, the result in [2], in experiment [3], in experiment [14] and in experiment [16] was inactive. Besides, the fold fluorescence in experiment [15] was 20.5 [at 227 µM] (inactive). Moreover, the z-score in experiment [17] (setting [24]) is -0.446 (inactive); in experiment [17] (setting [25]), -0.381; in experiment [9] it was 0.03 (inactive) and 0.085 (inactive).

Usually AC50 stands for the concentration at which the activity in the assay is half-maximal. By IC50 is commonly meant the concentration that gives 50% inhibition. `O=C(c1ccc(Nc2nccc(-c3cc4ccccc4s3)n2)cc1)N1CCC(N2CCCC2)CC1`: the parasite load remaining in experiment [11] is 27.7% (inactive). Moreover, in experiment [11], the viability stood at 86.2%. Besides, in experiment [1], the remaining activity was 98.9% (inactive). The AC50 in experiment [2] is 23.5 µM (active); in [3] it was 18.7 µM (active); in experiment [18] it was 8.33 µM (active); in experiment [4] it was 8.33 µM (active); in experiment [14], 18.7 µM (active); in [5], 9.34 µM (active). In experiment [19], the IC50 is 9.34 µM (active). In addition, the fold change is 1.04 (inactive) and 1.02 (inactive) in experiment [6] (setting [20]); 0.636 and 0.577 in experiment [6] (setting [21]). Moreover, the cell count was 3590 and 394 in [6] (setting [22]); 3460 and 385 in [6] (setting [23]). Besides, the z-score in experiment [17] (setting [24]) is -0.0984 (inactive); in [17] (setting [25]), 0.125; in [9], -0.705 (inactive).

Take `O=Nc1c(-c2c(O)[nH]c3ccccc23)[nH]c2ccccc12`: the period change in experiment [10] was -0.845 h (active). Further, the parasite load remaining in experiment [11] was 33.5% (inactive). Moreover, in [11], the viability is 168%. In experiment [12], the inhibition was 0% (inactive). Besides, the fluorescence ratio (interference) in experiment [13] is 1 (inactive). Further, the remaining activity in [1] is 116% (inactive). Besides, the fold change in experiment [6] (setting [20]) is 1.02 (inactive) and 0.941 (inactive) and 1.27 (inactive); in experiment [6] (setting [21]) it was 0.96 and 0.857 and 0.731. Further, the cell count was 1220 and 814 and 1460 in experiment [6] (setting [22]); 1200 and 866 and 1140 in experiment [6] (setting [23]). The fold fluorescence in [15] is 9.39 [at 180.3 µM] (inactive). In addition, in experiment [16], the compound was called active. For the same compound, the z-score in experiment [9] was -1.48 (inactive) and -0.805 (inactive).

For the compound `C=CCc1cccc(/C=N/NC(=O)CN2CCN(Cc3ccccc3)CC2)c1O`, the remaining activity in experiment [1] was 83.1% (inactive). Also, in experiment [14], the AC50 is 16.6 µM (active). In addition, the fold change is 1.09 (inactive) and 0.918 (inactive) and 0.982 (inactive) in experiment [6] (setting [20]); 0.357 and 1.59 and 1.69 in experiment [6] (setting [21]). Also, the cell count in experiment [6] (setting [22]) was 2970 and 4320 and 3830; in experiment [6] (setting [23]), 2740 and 4710 and 3900; in experiment [7], 7490. This compound showed an SSMD in experiment [7] of 3.11. Besides, the plate-normalised HSF1 focus index in experiment [7] was 1.19 (inactive). In addition, the result in experiment [16] was inactive. In addition, in experiment [9], the z-score is -1.15 (inactive) and -0.59 (inactive).
